Laboratory results reported in the supplement of paper PMC10981050.
Values joined by “and” are separate entries in the source; they are usually repeats but may differ in a detail not shown here. Equal entries are not always repeated. Structures can show the parent of a compound that is named as a salt.

Legend:
Assay in all cases: cell viability relative to vehicle control; higher = less cytotoxic
Conditions in all cases: 10 µM
[1] = tested on: K562
Summary of the method: (§1)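 Four leukaemia lines, as CRISPR-edited mutant clones and isogenic wild-type clones, were tested against Selleck bioactive, kinase and epigenetic probe libraries after removal of identity-inconsistent compounds. Cells were exposed to a single 10 µM dose for 48 h, and CellTiter-Glo luminescence was then read. Viability was calculated relative to the on-plate vehicle control.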

[2] = tested on: MARIMO
Summary of the method: as §1

[3] = tested on: MOLM14
Summary of the method: as §1

[4] = tested on: OCI-AML2
Summary of the method: as §1

| Structure (SMILES) | cell viability ([1]; SRSF2 genotype: SRSF2 P95H/wt) | cell viability ([1]; SRSF2 genotype: SRSF2 wt/wt) | cell viability ([2]; SRSF2 genotype: SRSF2 P95H/wt) | cell viability ([2]; SRSF2 genotype: SRSF2 wt/wt) | cell viability ([3]; SRSF2 genotype: SRSF2 P95H/wt) | cell viability ([3]; SRSF2 genotype: SRSF2 wt/wt) | cell viability ([4]; SRSF2 genotype: P95H/wt) | cell viability ([4]; SRSF2 genotype: wt/wt) |
| --- | --- | --- | --- | --- | --- | --- | --- | --- |
| O=P1(NCCCl)OCCCN1CCCl (configuration not stated) [Ifosfamide] | 98.8% and 105% | 104% | 105% | 100% | 104% | 101% | 111% | 98% |
| N#CC=C1C=CC(O)C(O)C1OC1OC(CO)C(O)C(O)C1O (configuration not stated) [Lithospermoside] | 89.9% and 83.2% | 84.3% | 86.5% | 97.5% | 87.4% | 91.7% | 95% | 116% |
| CC(C)=CCCC(C)(O)C1CCC2(C)C1C(O)CC1C3(C)CCC(O)C(C)(C)C3C(OC3OC(CO)C(O)C(O)C3O)CC12C [(20R)-Ginsenoside Rh1] | 101% and 98.6% | 103% | 111% | 98.8% | 115% | 107% | 107% | 108% |
| C=C[C@H]1CN2CC[C@H]1C[C@H]2[C@H](O)c1ccnc2ccccc12 [Cinchonidine] | 87.9% and 96.3% | 94.8% | 94.6% | 97.5% | 85.7% | 97.8% | 95.2% | 92.1% |
| Cc1cccc(C)c1NC(=O)CN1CCCC1=O [Nefiracetam (Translon)] | 108% and 104% | 107% | 109% | 107% | 105% | 100% | 103% | 110% |
| COC(=O)C[C@](O)(CCC(C)(C)O)C(=O)O[C@@H]1C(OC)=C[C@]23CCCN2CCc2cc4c(cc2[C@H]13)OCO4 [Harringtonine] | 12.3% and 17.8% | 20.6% | 8.47% | 4.47% | 2.72% | 1% | 5.78% | 10.9% |
| CCC1(c2cccc(O)c2)CCCCN(C)C1 (configuration not stated) [Meptazinol HCl] | 96.2% and 101% | 100% | 91% | 93.7% | 103% | 98.1% | 96.4% | 92.4% |
| CCN(CC)CCOC(=O)C(O)(c1ccccc1)c1ccccc1 [Benactyzine hydrochloride] | 87.1% and 93% | 84.2% | 93% | 98.4% | 92.6% | 94.4% | 89.8% | 92.6% |
| CC[C@@]1(O)C(=O)OCc2c1cc1n(c2=O)Cc2cc3ccccc3nc2-1 [Camptothecin] | 27.3% and 26.7% | 21.8% | 5.71% | 3.67% | 3.1% | 1.35% | 3.26% | 3.91% |
| CCc1c2c(nc3ccccc13)-c1cc3c(c(=O)n1C2)COC(=O)[C@]3(O)CC [7-Ethylcamptothecin] | 7.64% and 19.6% | 10.4% | 5.75% | 3.52% | 0.48% | 0.48% | 0.36% | 0.82% |
| C[C@@H]1CC[C@H]2[C@@H](C)C(=O)O[C@@H]3O[C@@]4(C)CC[C@@H]1[C@]32OO4 [Artemisinin] | 83% and 79.2% | 78.7% | 74.8% | 93.3% | 85.8% | 87.3% | 84.6% | 98.2% |
| CN1[C@@H]2CC[C@H]1C[C@@H](OC(=O)C(CO)c1ccccc1)C2 (some centres not stated) [Atropine sulfate monohydrate] | 93.4% and 94.7% | 100% | 104% | 112% | 100% | 105% | 100% | 99.6% |
| CC1=C[C@H]2Cc3[nH]c(=O)ccc3[C@]3(C1)NCCC[C@H]23 [Huperzine B] | 110% and 97% | 113% | 109% | 103% | 113% | 108% | 105% | 94.8% |
| Cn1c(CCCC(=O)O)nc2cc(N(CCCl)CCCl)ccc21 [Bendamustine HCL] | 97.2% and 96.8% | 96.3% | 94.5% | 104% | 86.3% | 97.8% | 66.5% | 83% |
| C#C[C@]1(O)C=C[C@H]2[C@@H]3CCC4=CC(=O)CC[C@@H]4[C@H]3CC[C@@]21CC [Gestodene] | 94.9% and 97.5% | 95.4% | 90.9% | 97.2% | 94.2% | 97.1% | 99% | 94.8% |
| CN1[C@@H]2CC[C@H]1C[C@@H](OC(=O)[C@H](CO)c1ccccc1)C2 [Hyoscyamine (Daturine)] | 104% and 93.5% | 91.9% | 104% | 107% | 99.2% | 102% | 95.4% | 113% |
| Fc1cc(F)c2c(c1)[C@H]1C=CC[C@H]1C(c1cccnc1)N2 (some centres not stated) [Golgicide A] | 25.9% and 36.2% | 32.3% | 14.1% | 27.5% | 46.3% | 68.2% | 12.2% | 22.5% |
| C=C1CCC2C(/C=C(\C)C(=O)C3(OC(C)=O)CC(C)C(OC(=O)c4ccccc4)C3C1OC(C)=O)C2(C)C (configuration not stated) [Euphorbia factor L3] | 48% and 62.5% | 59.5% | 34.8% | 33.8% | 47.6% | 32.9% | 65.8% | 22.4% |
| CC(C)N(CCNC(=O)CN1CCCC1=O)C(C)C [Pramiracetam] | 96.6% and 106% | 104% | 98.4% | 111% | 107% | 102% | 98.1% | 105% |
